Our source for the growth values is PubChem BioAssay (NCI).

Structures are written as SMILES. The panel holds about 83,000 compounds, 20% with a hit somewhere; the sample as a whole holds those more often.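 Values shown are percent growth following 48 h exposure of cells in 96-well plates to a single concentration of compound; below 10 was considered active.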 Unmarked numbers belong to inactive results. Active and inactive are the calls of the source.

Holding throughout (assay): NCI-60 one-dose screen, 48 h (100 = growth as untreated, 0 = no growth, -100 = all killed)
Assay [1] has as its system SNB-75 CNS. The conditions noted are these: 10 µM unless noted.
The test system of assay [2] is SNB-19 CNS. The conditions noted are these: 10 µM unless noted.
In assay [3] the test system is U251 CNS. The conditions noted are these: 10 µM unless noted.
The test system of assay [4] is PC-3 prostate. The conditions noted are these: 10 µM unless noted.
In assay [5] the test system is SK-MEL-5 melanoma. The conditions noted are these: 10 µM unless noted.
The test system of assay [6] is UACC-62 melanoma. The conditions noted are these: 10 µM unless noted.
For assay [7], the system named is LOX IMVI melanoma. The conditions noted are these: 10 µM unless noted.
Assay [8] relates to SK-MEL-28 melanoma. The conditions noted are these: 10 µM.
Assay [9] has as its system SK-MEL-2 melanoma. The conditions noted are these: 10 µM unless noted.
Assay [10] has as its system EKVX NSCLC. The conditions noted are these: 10 µM unless noted.
Assay [11] concerns SN12C renal. The conditions noted are these: 10 µM unless noted.
Assay [12] deals with UO-31 renal. The conditions noted are these: 10 µM unless noted.
Assay [13] has as its system TK-10 renal. The conditions noted are these: 10 µM unless noted.
The subject of assay [14] is ACHN renal. The conditions noted are these: 10 µM unless noted.
In assay [15] the test system is A498 renal. The conditions noted are these: 10 µM unless noted.
The subject of assay [16] is CCRF-CEM leukemia. The conditions noted are these: 10 µM unless noted.
Assay [17] relates to MOLT-4 leukemia. The conditions noted are these: 10 µM unless noted.
In assay [18] the test system is SR leukemia. The conditions noted are these: 10 µM unless noted.
For assay [19], the system named is CAKI-1 renal. The conditions noted are these: 10 µM unless noted.

Turning to `COc1ccc2oc(=O)cc(Cn3cc(Cn4cnc5c4c(=O)n(C)c(=O)n5C)nn3)c2c1`, the growth is 93.8% in assay [1]; 99.5% in [2]; 101% in [3]; 102% in assay [4]; 98.9% in [5]; 91.7% in [6]. The growth was 98.2% in assay [7]; 105% in assay [8]; 106% in assay [9]; 103% in [10]; 95.9% in assay [11]; 83.3% in [12]. The growth was 100% in [13]; 98.7% in assay [14]; 103% in assay [15]; 106% in assay [16]; 103% in [17]; 106% in [18].

With `O=S(=O)(c1ccccc1)n1cc2c(c1-c1ccccc1)CCc1sc(Nc3ccccc3)nc1-2`, the growth in [1] was 93%; in assay [2] it was 95.2%; in [3] it was 78.5%; in assay [4], 69.8%; in assay [6], 78.4%; in assay [7] it was 77.8%. Besides, the growth was 106% in assay [8]; 93.4% in assay [9]; 77.1% in assay [11]; 70.4% in assay [12]; 100% in [13]; 77.9% in assay [14]. The growth is 75.8% in assay [19]; 89.4% in assay [15]; 72.6% in assay [16]; 76% in [17]; 79.3% in assay [18].

Consider `CCOc1ccc2nc(C)cc(Nc3ccc(Br)cc3)c2c1`, for which the growth in [1] was 89.7%; in assay [2] it was 101%; in assay [3] it was 98.1%; in [4], 86.7%; in [5], 97.1%; in assay [6], 103%. The growth in assay [7] is 106%; in assay [8], 108%; in assay [9], 109%; in [11] it was 98.5%; in [12] it was 92.1%; in assay [13], 119%. In addition, the growth in [14] is 99.6%; in assay [19] it was 97%; in [15] it was 79.1%; in assay [16] it was 90.3%; in assay [17], 88.6%; in assay [18], 86.4%.

In the case of `O=C(N/N=C/c1ccccc1Cl)C(=O)Nc1cccc(C(F)(F)F)c1`, the growth in assay [1] is 116%; in assay [2], 94.1%; in assay [3] it was 96.9%; in [4], 106%; in [5], 96.6%; in assay [6] it was 91.2%. Besides, the growth in assay [7] was 94.9%; in assay [8], 113%; in assay [9], 113%; in assay [11], 92.7%; in assay [12], 90.8%; in assay [13], 83.7%. Further, the growth was 76% in assay [14]; 97.6% in [19]; 89.3% in assay [15]; 100% in [16]; 92.1% in [17]; 65.1% in assay [18].

`C=C[C@@H]1CCC/C=C/[C@@H]2C[C@H](O)C[C@H]2[C@H](O)/C=C/C(=O)O1`: the growth was 33.8% in assay [1]; 33.4% in assay [2]; 25.3% in assay [3]; 30.3% in [4]; -90.1% (active) in assay [5]; 22.1% in assay [6]. The growth in assay [7] was -63.6% (active); in [8], 6.18% (active); in assay [9], -1.5% (active); in assay [10] it was 16.9%; in [11], 13.3%; in assay [12], 6.14% (active). The growth in assay [13] was 15.5%; in assay [19] it was 10.4%; in assay [15] it was -17.9% (active); in [16] it was 12.6%; in assay [17], -9.66% (active); in assay [18] it was -15.1% (active).

In the case of `COc1ccc(Cn2cc(Cn3cc(C=C4C(=O)NC(=O)NC4=O)c4ccccc43)nn2)cc1`, the growth in assay [1] was 78.1%; in assay [2] it was 90.4%; in [3] it was 92.3%; in [4], 84.8%; in [5], 60.7%; in assay [6], 64.6%. In addition, the growth was 79.4% in assay [7]; 102% in [8]; 85.8% in [9]; 99.4% in assay [10]; 85.8% in [11]; 56.3% in assay [12]. In addition, the growth in [13] is 83.7%; in [14], 91.4%; in [15], 22.2%; in [16], 85%; in assay [17] it was 75.3%.

With `NC(=O)CSc1nc(-c2ccc(F)cc2)cc(-c2ccco2)n1`, the growth was 99.2% in assay [1]; 106% in assay [2]; 99.2% in [3]; 89.1% in assay [4]; 103% in assay [5]; 95.4% in assay [6]. Also, the growth in assay [7] is 96.4%; in assay [8], 115%; in [9], 101%; in assay [10], 95.8%; in assay [11], 101%; in assay [12], 75.2%. For the same compound, the growth in assay [13] is 129%; in assay [19], 85.7%; in assay [15] it was 103%; in assay [16] it was 107%; in assay [17] it was 97.9%; in assay [18], 94.5%.

In the case of `COC(=O)/C(CCC=C(C)C)=C1\[C@@H](OC(C)=O)C[C@@]2(C)[C@H]1C[C@@H](O)[C@H]1[C@@]3(C)CC[C@H](NCc4ccccc4)[C@@H](C)[C@@H]3CC[C@@]12C`, the growth in assay [1] was 65.1%; in assay [3], 49.2%; in assay [4] it was 31.3%; in assay [5], 59.4%; in [6] it was 69.3%; in assay [7] it was 47.3%. In addition, the growth in assay [8] is 74.6%; in assay [9], 94.4%; in assay [10], 63%; in assay [11] it was 75.6%; in assay [12] it was 47.5%; in assay [13], 111%. Also, the growth in assay [14] is 79.2%; in assay [19] it was 72.5%; in assay [15] it was 98.1%; in assay [16], 50.9%; in assay [17] it was 28.1%; in [18] it was 0.245% (active).

Regarding `O=C(CN1C(=O)/C(=C\c2ccc(Cl)cc2)SC1=S)Nc1ncc(Cc2ccc(Cl)cc2)s1`, the growth was 88.6% in assay [1]; 102% in assay [2]; 100% in [3]; 95.7% in assay [5]; 99.9% in assay [6]; 92.9% in assay [7]. Besides, the growth in [8] is 106%; in assay [9], 105%; in assay [10] it was 96.5%; in assay [11], 104%; in assay [12], 80.8%; in [13], 111%. The growth in assay [19] was 88.1%; in assay [15], 115%; in assay [16], 106%; in assay [17], 106%; in [18], 116%.

With `O=C(Nc1ccc(I)cc1F)c1cc(Br)ccc1O`, the growth in assay [1] is -26.1% (active); in assay [2], 19%; in [3], -14.5% (active); in assay [4] it was 7.44% (active); in [6], -19.2% (active); in assay [7] it was 6.07% (active). In addition, the growth in assay [8] was -3.35% (active); in assay [9], -26.5% (active); in [10], 6.95% (active); in assay [11] it was 3.31% (active); in assay [12] it was 8.84% (active); in [13], 1.98% (active). In addition, the growth in assay [14] is 4.42% (active); in assay [19], -18.9% (active); in [15] it was -62.1% (active); in assay [16], 7.25% (active); in assay [17], -12.2% (active).

Take `CCc1ccc(CNCC(O)c2ccccc2)cc1` (centres undefined): the growth was 61.8% in assay [1]; 79.7% in [2]; 60% in assay [3]; 52.7% in assay [4]; 68.6% in assay [5]; 84.5% in assay [6]. Further, the growth in assay [7] is 68.7%; in assay [8], 74.7%; in [9], 90.9%; in assay [11], 76.4%; in assay [12], 34.6%; in assay [13], 80.7%. Besides, the growth in assay [14] is 72.2%; in assay [19] it was 66.4%; in assay [15] it was 67.8%; in [16], 28.7%; in assay [17], 19.2%; in assay [18], 3.88% (active).

As to `Nc1n[nH]c2ccc([C@@H]3Nc4ccc5[nH]ncc5c4[C@H]4[C@H]5CCC(C5)[C@H]43)cc12`, the growth is 11.4% in [1]; 33.4% in [2]; 20.1% in assay [3]; 25.6% in assay [4]; 16.9% in assay [5]; 40.5% in [6]. Also, the growth in [7] is 14.7%; in assay [8], 57.7%; in assay [9], 29.5%; in [10] it was 40.2%; in assay [11], 24.6%; in assay [12] it was 46.3%. The growth is 60.8% in assay [13]; 27.7% in assay [14]; 16.4% in [19]; -20.5% (active) in assay [15]; 18% in [17].

Consider `CCN(CCO)CCNc1ccc(C)c2sc3cc(Cl)ccc3c(=O)c12`, for which the growth in [1] was 62.5%; in [2], 44.5%; in assay [3], -32.1% (active); in [4], 21.8%; in assay [6], -53.1% (active); in assay [7] it was -94.8% (active). Moreover, the growth in [8] is -61.7% (active); in assay [9], 94.4%; in [10] it was 84.4%; in [11] it was 37.8%; in [12], 37.5%; in [19], 68%. The growth is 1.76% (active) in assay [15], 14.4% in assay [16], 7.65% (active) in assay [17] and -19.4% (active) in assay [18].

Regarding `CN1C(=O)N(C)C2C1NN=c1s/c(=C\c3ccc(Cl)cc3Cl)c(=O)n12` (centres undefined), the growth is 26.5% in assay [2]; 27.5% in assay [3]; 20% in assay [4]; 30% in [6]; 19.7% in assay [7]; 58.7% in assay [8]. Besides, the growth was 57% in [9]; 50.1% in assay [10]; 30.9% in [11]; 47.3% in [12]; 83.7% in assay [13]; 29% in assay [14]. Moreover, the growth was 40.9% in [19], 15% in assay [16] and 4.89% (active) in [18].

As for `O=S(=O)(c1ccc(NC(=S)NC23CC4CC(CC(C4)C2)C3)cc1)N1CCCCC1`, the growth in [1] was 93.3%; in [2], 99.9%; in assay [3], 85.2%; in assay [4], 8.79% (active); in assay [5], 87.7%; in assay [6] it was 80.8%. For the same compound, the growth is 96.9% in assay [7]; 95% in [8]; 106% in [9]; 96.5% in assay [11]; 61.6% in assay [12]; 111% in assay [13]. Also, the growth in assay [14] is 93.6%; in assay [15], 78.8%; in [16], 13.9%; in assay [17] it was -14.7% (active); in [18] it was -21.9% (active).
